The record followed here is PubChem BioAssay (NCATS).

“And” between values parts separate entries of the source, which are not always exact repeats. Identical values can stand only once. Records with an inconclusive call do not appear. A number with no mark means an inactive call. The source made the active and inactive calls. The call rests on the fitted dose curve; in most records, active means well fitted inhibition curve with a large enough effect; inconclusive means small, poorly fitted or top-dose-only effect; inactive means flat fitted curve, though single readings scatter.
On the % scale 0 is the no-effect control and ±100 the full control effect; potency means the concentration at half of the fitted maximal effect.

This assay deals with KB-3-1. Briefly: Cytotoxic Profiling of Annotated Libraries Using Quantitative High-Throughput Screening (AID 1296008). Further: nearly all actives have a fitted effect of over 60% in size. Particulars: Five cell lines viability, CellTiter-Glo ATP luminescence, 48-72 h; max response: hits give low values. The method, boiled down: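 Compounds were pin-transferred onto cells and incubated 48 or 72 hr at 37 degree Celsius, 95% humidity. CellTiter-Glo was added, plates sat 10 min at room temperature, then ATP-coupled luminescence was imaged as the viability read-out.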
In general terms: Cellular ATP, detected with luciferase, serves as a proxy for viable cell number.
Take `[H+].[H+].[Hg+2].[O-]B([O-])[O-].[c-]1ccccc1`: the Potency is 8.2 µM (active).

As for `C[C@]12CC[C@H](OS(=O)(=O)O)CC1=CC[C@@H]1[C@@H]2CC[C@]2(C)C(=O)CC[C@@H]12`, the max response is 5.94%.

In the case of `O=[N+]([O-])C(Br)(CO)CO`, the max response was 1.16%.

As for `O=c1[nH]cc(N(CCCl)CCCl)c(=O)[nH]1`, the max response was -15%.

`O=C1C[C@@H]2OCC=C3CN4CC[C@]56c7ccccc7N1[C@H]5[C@H]2[C@H]3C[C@H]46` (tested in a mixture with another compound): the max response was 0.545% and 11.6%.

Take `C[C@]12CC[C@H]3[C@@H](CCC4=C(Cl)C(=O)CC[C@@]43C)[C@@H]1CC[C@@H]2O`: the max response is 3.69%.

Consider `CC(=O)Oc1ccc2c3c1O[C@H]1[C@@H](OC(C)=O)C=C[C@H]4[C@@H](C2)N(C)CC[C@@]341`, for which the max response is -5% and 2.33%.

`CN1c2ccccc2C(NCCCCCCC(=O)O)c2ccc(Cl)cc2S1(=O)=O` (stereo not given): the max response was -15.2%.

For `CCC1(c2ccccc2)C(=O)NC(=O)N(C)C1=O` (stereo not given), the max response is -7.5%.

For the compound `COC1=CC=C2[C@H]3Cc4ccc(OC)c5c4[C@@]2(CCN3C)[C@H]1O5`, the max response is 16.1% and -9.66%.

In the case of `CCN(CC)C(=O)N[C@H]1C[C@@H]2c3cccc4[nH]cc(c34)C[C@H]2N(C)C1`, the max response is -7.12%.

For the compound `COCC(C)N(C(=O)CCl)c1c(C)csc1C` (stereo not given), the max response was -0.17%.

On to `CN(C)[C@H](Cc1ccccc1)c1ccccc1`, for which the max response was 1.61%.

Turning to `O=C1OC2(c3cc(Br)c(O)cc3Oc3c2cc(Br)c(O)[c]3[Hg])c2ccccc21` (stereo not given), the max response was 6.88%.

For `COc1ccc2c3c1O[C@H]1C(=O)CC[C@H]4[C@@H](C2)N(C)CC[C@]314`, the max response is 8.34%.

For the compound `CCCCCl`, the max response is -7.35%.

Take `N#CC(C#N)=Cc1cc(O)c(O)c(O)c1`: the max response is -23.8%.

For the compound `CCN(CC)CCO[C@H]1CC[C@@]2(C)C(=CC[C@@H]3[C@@H]2CC[C@]2(C)C(=O)CC[C@@H]32)C1`, the max response was -11.5%.

On to `O=[N+]([O-])c1cc(I)c(O)c(I)c1`, for which the max response is -0.558%.

With `Cc1ccccc1-n1c(CF)nc2ccc(N)cc2c1=O`, the max response is -0.0685%.
